This note sets out measurements from PubChem BioAssay (NCATS).

Inconclusive results are not listed. Entries that show only a call come without a potency. The source made the active and inactive calls. Calls follow the shape of the dose curve; as a rule, active = well fitted inhibition curve with a large enough effect; inconclusive = small, poorly fitted or top-dose-only effect; inactive = no such curve, though single readings can be large or run the other way.
Potency is read from the fitted curve at half-maximal effect.

The assay has as its system Zika virus NS2B-NS3 protease (unlinked complex). The experiment in a line: Primary screen GU Rhodamine qHTS for Zika virus inhibitors: Unlinked NS2B-NS3 protease assay (AID 1347159). Also: nearly all actives have a fitted effect of over 60% in size. Particulars: Recombinant ZIKV NS2B-NS3 protease, Rhodamine110 substrate fluorescence; series mostly up to 107 µM. The source says:
Avindra Nath, Ph.D., National Institute of Neurological Disorders and Stroke (NINDS), Bethesda, MD
Radhakrishnan Padmanabhan, Ph.D., Georgetown University (GU), Washington D.C.
Zika Virus causes congenital defects, including microcephaly and is associated with Guillain-Barre syndrome, eningoencephalitis and myelitis in infected adult. […] Using a target-based approach, we hope to establish a screening paradigm to uncover novel, cell-active NS2B-NS3 protease (Zika Virus) specific inhibitors from NCATS' collection of small molecules using qHTS.
Four assay panel was created to identify potential Zika Virus inhibitors. Namely, (1) GU unlinked NS2B-NS3 AMC tagged protease qHTS, (2) GU unlinked NS2B-NS3 Rhodamine tagged protease qHTS, (3) NINDS linked NS2B-NS3 AMC tagged protease qHTS, (4) NINDS linked NS2B-NS3 Rhodamine tagged protease qHTS. Active compounds were re-acquired and re-screened to confirm inhibition. Inhibitors were further screened against various confirmatory and counterscreens in dose response format.
Early Translation Branch (ETB)
National Center for Advancing Translational Sciences (NCATS), Rockville, MD
National Institute of Health (NIH), Bethesda, Maryland
Padmanabhan lab provided the NS2B hydrophilic domain and NS3 protease domain in a noncovalent complex used for the unlinked assay. Control compound aprotinin is obtained from Thermo Scientific (#78432; Waltham, Massachusetts). Rhodamine110 substrate ([N-Cbz]-Nle-Lys-Arg-Arg-Rhod110-Arg-Arg-Lys-Nle-[N-Cbz]) was purchased from either Genscript or Bachem.
1536-well Protease (Rhodamine110 Substrate) Assay:
Briefly, 3 microL of enzyme (25 nM final concentration), in assay buffer (10 mM Tris-HCl pH 8.0 with 0.01% Tween 20) were dispensed into a 1,536-well solid-bottom black plate (Greiner Bio One, Monroe, NC). Twenty-three nL of compounds (final concentration range 7.28 nM to 114 microM) or control Aprotinin (final concentration range 3.47 nM to 114 microM) were transferred via Wako Pin-tool (Wako Automation, Richmond, VA). Samples were incubated (room temperature, protected from light) for 15 minutes followed by a 1 microL Rhodamine110 substrate addition (1.5 microM final concentration). Plates were then immediately read on a ViewLux High-throughput CCD imager (PerkinElmer, Waltham, MA) equipped with FITC fluorescence optics (480(20) nm excitation, 540(25) nm emission), then incubated (room temperature, protected from light) for 15 minutes (~15% conversion). The change in fluorescence intensity over the 15-minute reaction period was normalized against no-inhibitor and no-enzyme controls and the resulting percent inhibition data were fitted to a 4-parameter Hill equation. Aprotinin was used as intraplate control.
Background: In qHTS, concentration-response curves come from the screen itself.
For the compound `O=C(Nc1ccc(Cl)cc1)Nc1cccc(-c2cccc(N3CCCC3)n2)c1`, the Potency entry was “inactive”.

With `CC(O)(C(=O)O)C1CCC2(C)C1CCC1(C)C2CCC2C3(C)CCC(O)C(C)(COC4OC(CO)C(O)C(O)C4O)C3CCC21C` (stereo not given), the Potency was 7.94 µM (active). The value for `COc1ccc(NC(=O)C2C[C@H](C)CC[C@H]2C(C)C)cc1` (stereo not given in full) was “inactive”. The value for `CCC(=O)N1CCOc2c(cc(-c3ccc(OC)c(OC)c3)cc2OC[C@H]2CCCN(C)C2)C1` was “inactive”; that for `CCN1CCC[C@@H]1CNC(=O)c1ccc2c(c1)NC(=O)c1cccc(C)c1S2` was “inactive”; that for `CC(=O)NC[C@H]1CN(c2ccc(N3CCSCC3)c(F)c2)C(=O)O1` was “inactive”. Turning to `COc1cc(CCO)ccc1O[C@@H]1O[C@H](CO)[C@@H](O)[C@H](O)[C@H]1O`, the Potency result is “inactive”. `CCC(C)CC(=O)OC1C(=O)C(CO)=CC(O)C1C(C)C` (stereo not given): the Potency result is “inactive”.

Regarding `CS(=O)(=O)Nc1ccc2oc3c(OC(F)F)ccc(C(=O)Nc4c(Cl)cncc4Cl)c3c2c1`, the Potency entry is “inactive”.

For `COC(=O)c1ccc2c(c1)[nH]c1ncnc(NCCCN3CCCCC3)c12`, the Potency entry was “inactive”. In the case of `CN(C)CCC(CSc1ccccc1)Nc1ccc(S(=O)(=O)NC(=O)c2ccc(N3CCN(Cc4ccccc4-c4ccc(Cl)cc4)CC3)cc2)cc1[N+](=O)[O-]` (stereo not given) it was 7.94 µM (active); in that of `COc1cc2ncc(-c3ccccc3)nc2cc1OC`, “inactive”. In the case of `CCCN1CCC=C(c2cc(-c3ccc(C)cc3)no2)C1` it was “inactive”; in that of `COc1ccccc1S(=O)(=O)Nc1ccc2c(c1)CN(C)C(=O)N2`, “inactive”.

With `C=C[C@]1(C)C[C@H](O)[C@H]2C(=C)C(=O)O[C@@H]2[C@H]1C(=C)CO`, the Potency entry was “inactive”.

Regarding `O=C(O)CCc1nccc2c1[nH]c1ccccc12`, the Potency result is “inactive”. The value for `CC(C)NC(=O)COc1cccc(-c2nc(Nc3ccc4[nH]ncc4c3)c3ccccc3n2)c1` was “inactive”; that for `COc1ccc(NC(=O)c2ccc(C(=N)N(C)C)cc2)c(C(=O)Nc2ccc(Cl)cn2)c1` was “inactive”. In the case of `CCCNCCc1ccc(NS(=O)(=O)c2ccc(OC(F)(F)F)cc2)cc1` it was “inactive”.

`Nc1nc(Nc2ccc3c(c2)CCC(N2CCCC2)CC3)nn1-c1cc2c(nn1)-c1ccccc1CCC2` (stereo not given): the Potency was 50.1 µM (active). In the case of `O=C(NC1CCC1)c1ccc(C#Cc2cccc(F)c2)nc1` it was “inactive”; in that of `CC1=C(C(=O)Nc2cc(Cl)ccc2Cl)C(c2ccco2)C2=C(CCCC2=O)N1` (stereo not given), “inactive”. The value for `C=C(COC(=O)C(O)C(O)CN)C12OC1C1(C)C(=CC2=O)C(O)C(O)CC1C` (stereo not given) was “inactive”. In the case of `C=C(C)C(=O)OC1CC(CO)CCC/C(CO)=C/C2OC(=O)C(=C)C21` (stereo not given) it was “inactive”. Regarding `COc1ccc(N(C(=O)Nc2c(C)cccc2C)c2cc(Nc3ccc(N4CCN(C)CC4)cc3)ncn2)c(OC)c1`, the Potency entry is “inactive”.

Regarding `Cc1cc(C)cc(-c2cnc3cc(Cl)c(-c4cccc(O)c4)cc3c2OCCCN)c1`, the Potency entry was “inactive”. The value for `C=CC(=O)Nc1cccc(Nc2nc(Nc3ccc(OCCOC)cc3)ncc2F)c1` was “inactive”; that for `CC(=O)C=C=C1C(C)(C)CC(O)CC1(C)O[C@@H]1O[C@H](CO[C@H]2OC[C@](O)(CO)[C@H]2O)[C@@H](O)[C@H](O)[C@H]1O` (stereo not given in full) was 20 µM (active).

Consider `COc1ccc(NC(=O)c2ccc(-c3ccc(C(=N)N)cc3C)cc2)cc1N1CCN(C)CC1`, for which the Potency result was “inactive”.

For the compound `CCOc1cc(C(C)(C)C)ccc1C1=N[C@@](C)(c2ccc(Cl)cc2)[C@@](C)(c2ccc(Cl)cc2)N1C(=O)N1CCN(CC(=O)N2CCOCC2)CC1`, the Potency entry was “inactive”. In the case of `CC(=O)O[C@H]1CC2C(COC(=O)CC(C)C)=CO[C@@H](OC(=O)CC(C)C)C2[C@]12CO2` (stereo not given in full) it was “inactive”; in that of `C=CC1(C)CC(O)C(C(=C)C(=O)OC)C(O)C1C(=C)CO` (stereo not given), “inactive”. In the case of `Cc1sc2c(c1C)C(c1ccc(Cl)cc1)=N[C@@H](CC(=O)Nc1ccc(OCCOCCOCCOCCNc3cccc4c3C(=O)N(C3CCC(=O)NC3=O)C4=O)cc1)c1nnc(C)n1-2` (stereo not given in full) it was “inactive”; in that of `C=C(C=O)[C@]1(O)C[C@@]2(C)C(=CC1=O)C=C[C@H](OC(=O)/C=C/C=C/[C@H](C)CC)[C@@H]2C`, 8.91 µM (active). The value for `C=CC(=O)Nc1ccc2ncnc(Nc3cccc(Br)c3)c2c1` was 44.7 µM (active). Consider `C[C@H](Oc1cc(-c2cnn(C3CCNCC3)c2)cnc1N)c1c(Cl)ccc(F)c1Cl`, for which the Potency entry was “inactive”. The value for `O=C(NCCN1CCN(c2cccc3ccc(O)cc23)CC1)c1ccc(F)cc1` was “inactive”; that for `Cn1cc(-c2ccc(S(=O)(=O)n3ccc(/C=C/C(=O)Nc4ccccc4N)c3)cc2)cn1` was “inactive”; that for `Cc1ccc(C)c(NS(=O)(=O)c2cc(C(=O)Nc3ccccc3-c3ccccc3)ccc2C)c1` was “inactive”. The value for `CCC(C)/C=C(C)/C=C/C1=CC2=C(Cl)C(=O)C(C)(OC(C)=O)C(=O)C2(O)C(OC)O1` (stereo not given) was 28.2 µM (active).
